Compound activity (PubChem BioAssay)
Many of the other results were omitted from the sample, so hits are more common in it than they were.
BL2 CD40 inh – CD40 pathway inhibition in BL2 cells; BL2 NF-kB luciferase reporter, CD40L-induced, 4 h; inhibition, % at 10 µM; hit rate 0.94% among 83,000; AID 1053188;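 active means mean inhibition of at least 50% with a set share of replicates also reaching that level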
Numbers stand for hits; i = inactive; ! = not active in a repeat; [ ] = dose if it differs, or a comment.

SMILES	BL2 CD40 inh
COCC#Cc1ccc([C@H]2[C@@H](CO)N3C(=O)CN(C(=O)C4CCCC4)C[C@H]23)cc1	i
C[C@H]1CN([C@@H](C)CO)C(=O)c2cccc(NS(=O)(=O)c3ccc(Cl)cc3)c2O[C@@H]1CN(C)Cc1ccc(C(=O)Nc2ccccc2N)cc1	i
C[C@@H]1CN([C@H](C)CO)C(=O)c2ccccc2-c2ccccc2CO[C@@H]1CN(C)C(=O)c1cc(Cl)cc(Cl)c1	66[25 µM]
C[C@H]1CN([C@@H](C)CO)C(=O)c2cc(C#CCc3ccccc3)cnc2O[C@H]1CN(C)C(=O)C1CCOCC1	i
O=C(Nc1cccc(Cl)c1)N1C[C@@H]2[C@H](c3ccccc31)[C@@H](CO)N2C(=O)C1CC1	i
COc1ccc(C[C@@H]2CCc3cnnn3COCCNC2=O)cc1	i
CN(C)C(=O)c1cccc(-c2ccc([C@@H]3[C@@H](CO)N4C(=O)CN(C(=O)C5CCCC5)C[C@@H]34)cc2)c1	i
CCCNC(=O)N1[C@@H](C#N)[C@@H](c2ccc(-c3cccnc3)cc2)[C@@H]1CO	i
C[C@@H]1CN(C)C(=O)c2cccc(N)c2O[C@@H]1CN(C)S(C)(=O)=O	i
Cc1ccc(S(=O)(=O)CS(=O)(=O)c2ccc(C)cc2)cc1	i
COc1ccc(S(=O)(=O)N(C)C[C@H]2OCCCC[C@H](C)Oc3ccc(NC(=O)Nc4ccc(F)cc4)cc3C(=O)N([C@H](C)CO)C[C@@H]2C)cc1	i
O=S(=O)(Nc1cccc2cccnc12)c1ccc(S(=O)(=O)N2CCCC2)cc1	76
COc1ccc(S(=O)(=O)N(C)C[C@H]2OCc3ccccc3-c3c(n(C)c4ccccc34)C(=O)N([C@@H](C)CO)C[C@H]2C)cc1	i
CCS(=O)(=O)N1Cc2ccccc2CC1C(=O)Nc1nc2ccccc2s1 (centres undefined)	61
CCCNC(=O)N1[C@@H](C#N)[C@H](c2ccc(-c3cccc(OC)c3)cc2)[C@@H]1CO	51[25 µM]
C[C@@H]1CN([C@@H](C)CO)C(=O)c2ccccc2-c2ccccc2CO[C@@H]1CN(C)Cc1ccccc1C(F)(F)F	53[25 µM]
CS(=O)(=O)c1ccc(C(=O)OCC(=O)NC(=O)C2COc3ccccc3O2)cc1[N+](=O)[O-] (centres undefined)	95
CNC[C@H]1Oc2c(NS(C)(=O)=O)cccc2C(=O)N(C)C[C@@H]1C	i
C/C=C/c1ccc([C@@H]2[C@@H](CO)N(C(=O)C3CCC3)C23CN(C(=O)NC(C)C)C3)cc1	i
CCNC(=O)[C@H]1[C@H](CO)[C@H]2Cn3c(ccc(/C=C/c4ccccc4)c3=O)[C@@H]1N2C(=O)C1CCCC1	i
O=S(=O)(c1cccc(F)c1)N1[C@@H]2CNC[C@H]1C2c1ccc(-c2cccc(F)c2)cc1 (some centres undefined)	i
COc1ccccc1C#Cc1ccc([C@@H]2[C@@H](C#N)N(C(=O)C3CCCCC3)[C@H]2CO)cc1	i
O=C(NC1CCCC1)N1CC(=O)N2[C@H](CO)[C@@H](c3ccc(-c4cccc(F)c4)cc3)[C@H]2C1	i
CCc1nnc(NC(=O)C2Cc3ccccc3CN2S(=O)(=O)CC)s1 (centres undefined)	i
O=C(Nc1ccccc1)N1CC(=O)N2[C@H](CO)[C@H](c3ccc(C#CC4CCCC4)cc3)[C@@H]2C1	i
SMILES	BL2 CD40 inh
O=C(NCCN1CCOCC1)c1cccc(S(=O)(=O)N2CCCC2)c1	i
COCC(=O)N1CC2(C1)CN(Cc1ccc3c(c1)OCO3)[C@H](CO)c1c2c2ccc(OC)cc2n1C	i
N#C[C@H]1[C@H](c2ccccc2-c2ccccc2)[C@@H](CO)N1C(=O)NC1CCCC1	i
COc1ccccc1C(=O)Nc1ccc2c(c1)C(=O)N(C)C[C@H](OC)[C@H](C)CN(C(C)=O)[C@H](C)CO2	i
CC(C)NC(=O)N(C)C[C@H]1Oc2ccccc2C(=O)N(C)C[C@@H]1C	i
O=C(C[C@@H]1CC[C@H](NC(=O)NC2CCCC2)[C@@H](CO)O1)NCc1ccc(F)cc1	i
C=CC[n+]1c(/C=C2\C=Cc3cc(C)ccc3N2CC)ccc2ccccc21	65
CC(=O)Nc1ccc2c(c1)CC(=O)N(C)C[C@H](C)[C@@H](CN(C)C)O2	i
CNC[C@@H]1Oc2ccc(NC(=O)NC(C)C)cc2CC(=O)N(C)C[C@@H]1C	i
O=C(CN1C(=O)c2ccccc2S1(=O)=O)Nc1ncccn1	i
COc1ccccc1-c1ccc([C@@H]2[C@@H](C#N)N(C(=O)c3cccnc3)[C@@H]2CO)cc1	i
CC(C)(C)n1ncc2c(=O)n(CC(=O)c3ccccc3)cnc21	i
O=C(Nc1nc(-c2ccc3c(c2)OCCO3)cs1)c1ccco1	i
Cn1c(CO)nc2cc(N)ccc21	50
CCn1cc(S(=O)(=O)Nc2ccc3c(c2)OCCO3)cn1	76
CCOc1ncccc1C(=O)OCC(=O)Nc1ccc(Cl)cn1	i
C[C@@H]1CN([C@@H](C)CO)C(=O)c2cccc(NC(=O)Nc3ccc(F)cc3)c2O[C@H]1CN(C)S(=O)(=O)c1ccc(Cl)cc1	i
CN(CC(=O)Nc1ccccc1Br)C(=O)CNC(=O)c1ccc2c(c1)OCO2	i
CN1C(=O)c2cc(NS(C)(=O)=O)ccc2OC[C@@H]2O[C@@H](CC(=O)N3CCOCC3)CC[C@@H]21	i
CC(C)Cc1ccc(CN2CCCC(NC(=O)CCN3CCCCC3=O)C2)cc1 (centres undefined)	i
O=C(c1ccccc1F)N1C[C@H]2[C@@H](c3ccccc31)[C@H](CO)N2C(=O)c1cccnc1	i
COc1ccc(CCNC(=O)c2cccc(S(=O)(=O)N3CCCC3)c2)cc1	i
O=S(=O)(Nc1ccccc1)c1ccc(S(=O)(=O)N2CCCC2)cc1	i
